# Publication PMC7862700, “An all-to-all approach to the identification of sequence-specific readers for epigenetic DNA modifications on cytosine”
# How the values were obtained:
# Assay in all cases: DAPPL (digital affinity profiling via proximity ligation, sequencing); 10 mM Tris-HCl pH 7.5, 50 mM NaCl, 1 mM DTT, 4% glycerol, room temperature, 30 min; GST-TFs on glutathione beads, 16-mer random dsDNA library, 0.1% formaldehyde crosslink after washing; high values mean tight binding
# FEV = target: T1, FEV (Homo sapiens, UniProt Q99581 1-238); conditions: protein: recombinant; tags: N-terminal GST; dsDNA, one strand shown
# T1 sequence: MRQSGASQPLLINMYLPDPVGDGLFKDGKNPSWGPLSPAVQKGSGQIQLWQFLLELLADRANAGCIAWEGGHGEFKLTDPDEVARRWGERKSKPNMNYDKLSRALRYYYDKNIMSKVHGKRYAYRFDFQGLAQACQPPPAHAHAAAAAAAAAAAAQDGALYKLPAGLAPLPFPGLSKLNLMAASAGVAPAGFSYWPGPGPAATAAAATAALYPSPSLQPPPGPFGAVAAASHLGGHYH
# In short: (§1)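 In yeast, human transcription factors were expressed with a GST fusion, then pulled down on glutathione beads and given DNA barcodes. Pooled with a tag-only sample, they were exposed to 200 nmole of a 16-mer random double-stranded DNA library (Tris/NaCl/DTT/glycerol buffer, room temperature, 30 min), washed, crosslinked with 0.1% formaldehyde, proximity-ligated using BsaI/T4 ligase for 1 h at 37 °C, PCR-amplified and read on an Illumina NextSeq500. Each hexamer's frequency of reads for a factor, divided by the matching frequency for the tag-only sample, gives the binding signal.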
# ETV5 = ETV5 (Homo sapiens, UniProt P41161 1-510); conditions: protein: recombinant; tags: N-terminal GST; dsDNA, one strand shown
# In short: as §1
# HSF1 = HSF1 (Homo sapiens, UniProt Q00613 1-529); conditions: protein: recombinant; tags: N-terminal GST; chain copies: 3; dsDNA, one strand shown
# In short: as §1
# SPIC = target: T2, SPIC (Homo sapiens, UniProt Q8N5J4 1-248); conditions: protein: recombinant; tags: N-terminal GST; dsDNA, one strand shown
# T2 sequence: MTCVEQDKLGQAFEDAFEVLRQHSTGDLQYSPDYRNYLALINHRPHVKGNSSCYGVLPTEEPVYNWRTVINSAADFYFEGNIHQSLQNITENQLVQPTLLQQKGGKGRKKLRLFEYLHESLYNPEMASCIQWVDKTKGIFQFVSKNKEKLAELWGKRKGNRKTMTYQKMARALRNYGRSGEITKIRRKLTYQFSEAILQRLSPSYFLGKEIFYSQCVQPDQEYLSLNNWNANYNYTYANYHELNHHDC
# In short: as §1
# ELF4 = ELF4 (Homo sapiens, UniProt Q99607 1-663); conditions: protein: recombinant; tags: N-terminal GST; dsDNA, one strand shown
# In short: as §1
# ELK4 = target: T3, ELK4 (Homo sapiens, UniProt P28324-2 1-405); conditions: protein: recombinant; tags: N-terminal GST; dsDNA, one strand shown
# T3 sequence: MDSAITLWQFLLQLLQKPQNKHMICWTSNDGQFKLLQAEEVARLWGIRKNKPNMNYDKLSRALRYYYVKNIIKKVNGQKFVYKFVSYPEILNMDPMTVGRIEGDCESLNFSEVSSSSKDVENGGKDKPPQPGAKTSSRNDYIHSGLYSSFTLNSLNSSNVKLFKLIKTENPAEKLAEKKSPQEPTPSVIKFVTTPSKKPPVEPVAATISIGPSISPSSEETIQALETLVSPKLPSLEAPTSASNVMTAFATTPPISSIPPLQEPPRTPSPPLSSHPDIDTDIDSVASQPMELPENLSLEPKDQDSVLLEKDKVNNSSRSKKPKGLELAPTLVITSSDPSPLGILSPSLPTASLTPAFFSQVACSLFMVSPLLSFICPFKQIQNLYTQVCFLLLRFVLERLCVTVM
# In short: as §1
# ETV2 = target: T4, ETV2 (Homo sapiens, UniProt O00321 1-342); conditions: protein: recombinant; tags: N-terminal GST; dsDNA, one strand shown
# T4 sequence: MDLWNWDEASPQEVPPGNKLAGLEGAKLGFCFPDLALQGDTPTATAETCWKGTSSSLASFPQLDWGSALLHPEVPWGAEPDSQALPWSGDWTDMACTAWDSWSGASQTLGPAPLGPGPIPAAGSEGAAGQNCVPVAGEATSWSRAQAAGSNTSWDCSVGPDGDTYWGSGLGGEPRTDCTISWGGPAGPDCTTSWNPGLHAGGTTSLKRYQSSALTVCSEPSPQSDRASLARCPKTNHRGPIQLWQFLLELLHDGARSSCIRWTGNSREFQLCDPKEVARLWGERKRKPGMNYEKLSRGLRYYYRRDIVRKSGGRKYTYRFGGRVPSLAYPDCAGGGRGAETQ
# In short: as §1
# ELF3 = target: T5, ELF3 (Homo sapiens, UniProt P78545 1-371); conditions: protein: recombinant; tags: N-terminal GST; dsDNA, one strand shown
# T5 sequence: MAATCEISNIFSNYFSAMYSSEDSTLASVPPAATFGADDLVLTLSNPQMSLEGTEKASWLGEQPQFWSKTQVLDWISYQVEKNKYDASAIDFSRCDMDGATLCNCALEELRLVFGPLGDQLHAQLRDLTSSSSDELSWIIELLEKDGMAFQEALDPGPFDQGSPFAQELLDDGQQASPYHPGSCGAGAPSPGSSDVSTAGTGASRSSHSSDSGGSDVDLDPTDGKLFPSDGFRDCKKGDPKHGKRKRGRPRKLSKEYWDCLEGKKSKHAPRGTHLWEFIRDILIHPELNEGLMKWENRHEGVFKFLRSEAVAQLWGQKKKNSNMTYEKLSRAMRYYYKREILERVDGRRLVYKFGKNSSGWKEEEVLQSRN
# In short: as §1
# CRX = CRX (Homo sapiens, UniProt O43186 1-299); conditions: protein: recombinant; tags: N-terminal GST; dsDNA, one strand shown
# In short: as §1
# ETV1 = ETV1 (Homo sapiens, UniProt P50549 1-477); conditions: protein: recombinant; tags: N-terminal GST; dsDNA, one strand shown
# In short: as §1
# ERF = target: T6, ERF (Homo sapiens, UniProt P50548 1-548); conditions: protein: recombinant; tags: N-terminal GST; dsDNA, one strand shown
# T6 sequence: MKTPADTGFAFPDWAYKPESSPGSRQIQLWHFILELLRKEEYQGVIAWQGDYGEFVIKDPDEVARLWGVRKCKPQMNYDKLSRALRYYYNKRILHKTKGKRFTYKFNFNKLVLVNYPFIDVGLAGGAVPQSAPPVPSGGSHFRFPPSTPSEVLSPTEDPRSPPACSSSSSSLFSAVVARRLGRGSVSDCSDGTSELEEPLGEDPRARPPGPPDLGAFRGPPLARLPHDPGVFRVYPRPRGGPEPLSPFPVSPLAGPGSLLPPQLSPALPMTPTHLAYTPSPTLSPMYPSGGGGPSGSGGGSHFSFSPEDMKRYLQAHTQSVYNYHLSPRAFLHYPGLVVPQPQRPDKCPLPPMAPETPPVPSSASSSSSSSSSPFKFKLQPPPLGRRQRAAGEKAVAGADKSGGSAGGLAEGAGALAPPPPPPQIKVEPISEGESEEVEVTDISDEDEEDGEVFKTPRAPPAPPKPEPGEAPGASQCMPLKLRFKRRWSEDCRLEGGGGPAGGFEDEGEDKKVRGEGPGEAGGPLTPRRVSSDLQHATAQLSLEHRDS
# In short: as §1
# ETV3L = target: T7, ETV3L (Homo sapiens, UniProt Q6ZN32 1-361); conditions: protein: recombinant; tags: N-terminal GST; dsDNA, one strand shown
# T7 sequence: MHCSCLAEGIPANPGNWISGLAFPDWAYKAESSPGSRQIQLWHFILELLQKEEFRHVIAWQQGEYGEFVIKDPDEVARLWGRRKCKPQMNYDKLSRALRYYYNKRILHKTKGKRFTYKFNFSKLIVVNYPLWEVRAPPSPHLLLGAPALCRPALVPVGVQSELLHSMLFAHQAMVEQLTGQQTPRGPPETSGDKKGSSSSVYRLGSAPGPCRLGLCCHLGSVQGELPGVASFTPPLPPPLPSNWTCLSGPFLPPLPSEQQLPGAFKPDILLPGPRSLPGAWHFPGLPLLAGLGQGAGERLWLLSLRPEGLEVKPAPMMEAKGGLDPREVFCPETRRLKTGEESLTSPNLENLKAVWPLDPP
# In short: as §1
# ETS2 = target: T8, ETS2 (Homo sapiens, UniProt P15036 1-469); conditions: protein: recombinant; tags: N-terminal GST; dsDNA, one strand shown
# T8 sequence: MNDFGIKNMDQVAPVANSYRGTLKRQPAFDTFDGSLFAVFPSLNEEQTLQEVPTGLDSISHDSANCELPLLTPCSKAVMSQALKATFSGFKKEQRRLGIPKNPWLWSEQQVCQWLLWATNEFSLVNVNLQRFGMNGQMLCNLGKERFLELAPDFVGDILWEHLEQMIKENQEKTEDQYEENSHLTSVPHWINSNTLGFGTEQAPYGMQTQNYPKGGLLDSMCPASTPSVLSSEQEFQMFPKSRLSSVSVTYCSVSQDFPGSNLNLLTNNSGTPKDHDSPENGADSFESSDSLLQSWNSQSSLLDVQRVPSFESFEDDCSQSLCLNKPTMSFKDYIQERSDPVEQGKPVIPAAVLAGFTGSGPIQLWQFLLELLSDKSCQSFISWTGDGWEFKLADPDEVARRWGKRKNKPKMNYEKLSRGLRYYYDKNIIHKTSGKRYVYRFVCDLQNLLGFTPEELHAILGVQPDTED
# In short: as §1
# SPDEF = target: T9, SPDEF (Homo sapiens, UniProt O95238 1-335); conditions: protein: recombinant; tags: N-terminal GST; dsDNA, one strand shown
# T9 sequence: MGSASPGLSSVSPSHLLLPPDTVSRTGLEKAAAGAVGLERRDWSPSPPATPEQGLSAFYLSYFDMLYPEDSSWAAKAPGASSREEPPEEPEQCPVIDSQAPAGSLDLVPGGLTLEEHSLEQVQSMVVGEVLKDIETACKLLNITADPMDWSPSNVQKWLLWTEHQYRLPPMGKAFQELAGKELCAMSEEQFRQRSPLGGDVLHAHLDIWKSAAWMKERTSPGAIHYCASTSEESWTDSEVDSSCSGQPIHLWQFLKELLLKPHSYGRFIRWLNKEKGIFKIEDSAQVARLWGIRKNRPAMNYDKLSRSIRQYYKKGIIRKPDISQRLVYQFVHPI
# In short: as §1
# ETV7 = target: T10, ETV7 (Homo sapiens, UniProt Q9Y603 1-341); conditions: protein: recombinant; tags: N-terminal GST; dsDNA, one strand shown
# T10 sequence: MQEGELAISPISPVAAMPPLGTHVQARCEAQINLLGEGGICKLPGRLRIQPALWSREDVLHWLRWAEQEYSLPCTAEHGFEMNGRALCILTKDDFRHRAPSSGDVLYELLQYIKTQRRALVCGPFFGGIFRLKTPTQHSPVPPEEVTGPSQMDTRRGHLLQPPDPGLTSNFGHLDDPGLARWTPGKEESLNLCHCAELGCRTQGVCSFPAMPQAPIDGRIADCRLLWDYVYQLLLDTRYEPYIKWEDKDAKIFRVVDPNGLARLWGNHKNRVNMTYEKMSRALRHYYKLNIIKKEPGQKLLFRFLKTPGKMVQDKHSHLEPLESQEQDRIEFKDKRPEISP
# In short: as §1
# ELF5 = target: T11, ELF5 (Homo sapiens, UniProt Q9UKW6-2 1-255); conditions: protein: recombinant; tags: N-terminal GST; dsDNA, one strand shown
# T11 sequence: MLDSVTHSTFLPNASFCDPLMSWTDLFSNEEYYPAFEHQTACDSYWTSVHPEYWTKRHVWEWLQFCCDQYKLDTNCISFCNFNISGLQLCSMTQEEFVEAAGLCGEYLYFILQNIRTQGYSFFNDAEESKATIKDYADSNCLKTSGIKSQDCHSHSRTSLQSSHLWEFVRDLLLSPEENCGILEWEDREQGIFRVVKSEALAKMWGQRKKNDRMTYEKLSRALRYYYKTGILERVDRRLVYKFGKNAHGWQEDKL
# In short: as §1
# ETV3 = target: T12, ETV3 (Homo sapiens, UniProt P41162-2 1-143); conditions: protein: recombinant; tags: N-terminal GST; dsDNA, one strand shown
# T12 sequence: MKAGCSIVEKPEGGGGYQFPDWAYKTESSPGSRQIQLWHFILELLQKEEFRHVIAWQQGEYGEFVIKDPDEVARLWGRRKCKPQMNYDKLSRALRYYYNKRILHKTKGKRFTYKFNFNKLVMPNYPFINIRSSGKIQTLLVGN
# In short: as §1
# ETV6 = ETV6 (Homo sapiens, UniProt P41212 1-452); conditions: protein: recombinant; tags: N-terminal GST; dsDNA, one strand shown
# In short: as §1
# Sequence of ETV5 (P41161 whole entry): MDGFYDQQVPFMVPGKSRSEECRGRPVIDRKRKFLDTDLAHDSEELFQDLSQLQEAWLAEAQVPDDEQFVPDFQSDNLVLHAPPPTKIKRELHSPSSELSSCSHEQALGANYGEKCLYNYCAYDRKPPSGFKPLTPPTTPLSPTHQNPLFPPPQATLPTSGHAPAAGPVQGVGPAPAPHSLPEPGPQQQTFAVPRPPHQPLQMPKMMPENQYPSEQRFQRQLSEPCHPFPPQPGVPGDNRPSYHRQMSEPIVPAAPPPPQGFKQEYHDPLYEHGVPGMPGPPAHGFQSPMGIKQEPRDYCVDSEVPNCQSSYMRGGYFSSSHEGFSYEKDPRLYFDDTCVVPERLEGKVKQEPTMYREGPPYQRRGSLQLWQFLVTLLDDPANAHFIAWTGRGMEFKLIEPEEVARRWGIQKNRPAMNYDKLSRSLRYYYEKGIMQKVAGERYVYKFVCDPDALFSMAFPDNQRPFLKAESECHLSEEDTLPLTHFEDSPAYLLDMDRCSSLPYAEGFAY
# Sequence of ETV1 (P50549 whole entry): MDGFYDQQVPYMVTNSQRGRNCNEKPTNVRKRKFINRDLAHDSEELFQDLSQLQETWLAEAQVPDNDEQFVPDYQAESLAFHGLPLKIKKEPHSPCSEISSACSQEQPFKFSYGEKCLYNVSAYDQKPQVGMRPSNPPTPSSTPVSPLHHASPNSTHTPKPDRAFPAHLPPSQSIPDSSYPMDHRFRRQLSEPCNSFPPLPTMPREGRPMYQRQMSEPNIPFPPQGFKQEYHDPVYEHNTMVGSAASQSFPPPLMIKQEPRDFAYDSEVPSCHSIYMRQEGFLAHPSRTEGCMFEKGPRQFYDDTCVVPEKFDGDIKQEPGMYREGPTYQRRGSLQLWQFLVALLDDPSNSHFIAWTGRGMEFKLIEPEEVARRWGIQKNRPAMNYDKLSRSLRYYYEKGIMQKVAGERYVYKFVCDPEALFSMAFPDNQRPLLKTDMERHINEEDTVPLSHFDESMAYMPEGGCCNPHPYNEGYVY
# Sequence of HSF1 (Q00613 whole entry): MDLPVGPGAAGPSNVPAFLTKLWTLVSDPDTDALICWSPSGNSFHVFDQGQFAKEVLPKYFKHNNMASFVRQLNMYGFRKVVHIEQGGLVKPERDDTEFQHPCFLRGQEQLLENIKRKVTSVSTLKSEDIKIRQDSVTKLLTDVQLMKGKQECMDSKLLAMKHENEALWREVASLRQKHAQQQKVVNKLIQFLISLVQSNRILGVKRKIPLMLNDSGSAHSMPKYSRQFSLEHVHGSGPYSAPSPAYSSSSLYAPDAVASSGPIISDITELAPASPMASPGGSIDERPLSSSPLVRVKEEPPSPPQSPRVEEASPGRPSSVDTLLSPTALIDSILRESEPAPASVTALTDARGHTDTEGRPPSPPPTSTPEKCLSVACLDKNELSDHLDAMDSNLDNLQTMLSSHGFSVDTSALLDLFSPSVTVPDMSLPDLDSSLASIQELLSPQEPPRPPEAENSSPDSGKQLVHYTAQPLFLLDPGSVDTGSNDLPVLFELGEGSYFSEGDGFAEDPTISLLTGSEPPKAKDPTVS
# Sequence of ETV6 (P41212 whole entry): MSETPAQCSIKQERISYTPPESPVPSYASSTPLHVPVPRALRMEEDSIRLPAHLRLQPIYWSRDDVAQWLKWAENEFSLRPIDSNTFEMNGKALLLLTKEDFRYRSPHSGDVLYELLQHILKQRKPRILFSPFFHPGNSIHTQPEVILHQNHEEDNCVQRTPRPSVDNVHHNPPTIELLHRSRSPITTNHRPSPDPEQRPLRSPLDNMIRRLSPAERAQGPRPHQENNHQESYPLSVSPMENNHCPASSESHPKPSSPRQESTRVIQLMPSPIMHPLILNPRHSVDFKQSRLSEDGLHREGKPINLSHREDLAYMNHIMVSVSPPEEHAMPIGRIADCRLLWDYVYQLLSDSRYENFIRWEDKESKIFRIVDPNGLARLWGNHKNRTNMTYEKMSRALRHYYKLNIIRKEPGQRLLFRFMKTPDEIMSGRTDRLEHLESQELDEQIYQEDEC
# Sequence of ELF4 (Q99607 whole entry): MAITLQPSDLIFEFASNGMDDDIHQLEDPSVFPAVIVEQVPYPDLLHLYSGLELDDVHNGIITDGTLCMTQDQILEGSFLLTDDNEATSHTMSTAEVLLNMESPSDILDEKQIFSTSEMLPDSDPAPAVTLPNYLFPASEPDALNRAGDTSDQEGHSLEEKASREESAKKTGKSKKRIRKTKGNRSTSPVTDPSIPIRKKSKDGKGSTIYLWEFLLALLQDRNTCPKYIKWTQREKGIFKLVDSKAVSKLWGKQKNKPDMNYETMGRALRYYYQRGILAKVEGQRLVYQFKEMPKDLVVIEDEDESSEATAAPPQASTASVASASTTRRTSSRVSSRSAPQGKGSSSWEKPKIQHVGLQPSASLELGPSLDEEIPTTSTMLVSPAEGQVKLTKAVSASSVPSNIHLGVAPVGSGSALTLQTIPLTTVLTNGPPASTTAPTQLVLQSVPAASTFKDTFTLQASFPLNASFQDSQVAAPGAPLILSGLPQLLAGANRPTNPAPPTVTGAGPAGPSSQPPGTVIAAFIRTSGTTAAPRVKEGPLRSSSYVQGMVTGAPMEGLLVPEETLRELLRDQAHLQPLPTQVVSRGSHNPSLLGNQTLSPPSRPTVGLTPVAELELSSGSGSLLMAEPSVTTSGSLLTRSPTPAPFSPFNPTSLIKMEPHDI
# Sequence of CRX (O43186 whole entry): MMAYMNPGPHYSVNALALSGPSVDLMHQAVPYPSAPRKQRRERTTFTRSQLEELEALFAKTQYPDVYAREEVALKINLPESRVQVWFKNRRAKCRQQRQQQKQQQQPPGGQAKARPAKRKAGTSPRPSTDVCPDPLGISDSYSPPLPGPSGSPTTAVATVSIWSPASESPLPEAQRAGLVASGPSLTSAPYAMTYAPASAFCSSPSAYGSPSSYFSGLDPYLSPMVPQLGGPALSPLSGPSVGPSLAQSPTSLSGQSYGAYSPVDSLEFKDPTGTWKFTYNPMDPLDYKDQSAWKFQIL
sequence,measurement,setting,value
ATATTC,binding signal,FEV,"1.19 fold enrichment (6-mer frequency, TF over GST control)"
same,binding signal,ETV5,"1.27 fold enrichment (6-mer frequency, TF over GST control)"
same,binding signal,HSF1,"2.2 fold enrichment (6-mer frequency, TF over GST control)"
same,binding signal,SPIC,"1.3 fold enrichment (6-mer frequency, TF over GST control)"
same,binding signal,ELF4,"1.29 fold enrichment (6-mer frequency, TF over GST control)"
same,binding signal,ELK4,"1.31 fold enrichment (6-mer frequency, TF over GST control)"
same,binding signal,ETV2,"1.22 fold enrichment (6-mer frequency, TF over GST control)"
same,binding signal,ELF3,"1.38 fold enrichment (6-mer frequency, TF over GST control)"
same,binding signal,CRX,"1.51 fold enrichment (6-mer frequency, TF over GST control)"
same,binding signal,ETV1,"1.26 fold enrichment (6-mer frequency, TF over GST control)"
same,binding signal,ERF,"1.08 fold enrichment (6-mer frequency, TF over GST control)"
same,binding signal,ETV3L,"1.35 fold enrichment (6-mer frequency, TF over GST control)"
same,binding signal,ETS2,"1.2 fold enrichment (6-mer frequency, TF over GST control)"
same,binding signal,SPDEF,"1.26 fold enrichment (6-mer frequency, TF over GST control)"
same,binding signal,ETV7,"1.24 fold enrichment (6-mer frequency, TF over GST control)"
same,binding signal,ELF5,"1.31 fold enrichment (6-mer frequency, TF over GST control)"
same,binding signal,ETV3,"1.19 fold enrichment (6-mer frequency, TF over GST control)"
same,binding signal,ETV6,"1.32 fold enrichment (6-mer frequency, TF over GST control)"
